The results in this text go back to PubChem BioAssay.

Test [1] is described as follows: resazurin metabolic signal in HepG2 cells – cell-based, resazurin fluorescence, 24 h, PK04 Diversity Set, profiling panel (AID 1172). Note: test concentration not given here. The conditions noted are these: HepG2 viability, higher = more signal. (In general: The colour change of resazurin is a common sign of viable cells or microbes.)
Test [2] in a line: budding yeast growth changes without added modifier – OD600, strain BY4716, 24 h, basal condition, primary screen (AID 1173). The conditions noted are these: S. cerevisiae BY4716 growth, OD600, 24 h; higher = more signal, called active from +8 up or from −8 down.
Test [3] is described as follows: viability profiling in MM1S myeloma cells – cell-based, resazurin fluorescence, basal, 24 h, PK04 Diversity Set, profiling panel (AID 1174).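 Note: MM1S multiple myeloma cell line; test concentration not given here.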 The conditions noted are these: higher = more signal, called active from +8 up or from −8 down.
Test [4] addresses Dihydroorotate dehydrogenase (quinone), mitochondrial (Plasmodium falciparum (isolate 3D7)) (UniProt Q08210). Kind of test: inhibition of P. falciparum DHODH – biochemical, C-terminal His tag, absorbance 600 nm, primary screen (AID 1175).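 Note: recombinant parasite enzyme with a five histidine tag at its C terminus; test concentration not given here.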 The conditions noted are these: PfDHODH enzyme, DCIP absorbance 600 nm; higher = more signal, called active from +8 up or from −8 down.
A short description of test [5]: inhibition of PAO1 biofilm formation – strain PAO1, LB-PBS medium, absorbance 600 nm, primary screen (AID 1176). Note: test concentration not given here. The conditions noted are these: P. aeruginosa PAO1 growth/biofilm, A600, 12 h; higher = more signal.
Test [6] in a line: growth modulation of vineyard yeast isolate – strain RM11-1a, OD600, basal, 24 h, primary screen (AID 1177).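 Note: cultures grown under basal conditions with no added stressor; test concentration not given here.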 Particulars: S. cerevisiae RM11-1a growth, OD600, 24 h; higher = more signal, called active from +8 up or from −8 down.
Test [7] in a line: growth of efflux-deficient E. coli DRC39 – strain DRC39, OD650, 24 h, E. coli filamentation inducers, primary screen (AID 1178).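 Note: growth measured as culture turbidity by optical density at 650 nm; test concentration not given here.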 The conditions noted are these: E. coli DRC39 acrAB, higher = more signal, called active from +8 up or from −8 down.
Test [8] is described as follows: growth of efflux-deficient E. coli DRC39 – strain DRC39, OD650, 48 h, E. coli filamentation inducers, primary screen (AID 1179).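 Note: screen aims at cell division blockers that make cells filament.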 The conditions noted are these: E. coli DRC39 delta-acrAB growth, higher = more signal, called active from +8 up or from −8 down.
Test [9] is described as follows: viability profiling in RPMI8226 myeloma cells – cell-based, resazurin fluorescence, basal, 24 h, PK04 Diversity Set, profiling panel (AID 1180).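 Note: RPMI8826 multiple myeloma cell line at 5000 cells per well; test concentration not given here.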 Particulars: higher = more signal.
Test [10] has as its target E3 ubiquitin-protein ligase XIAP (Homo sapiens) (UniProt P98170). The test can be described thus: small molecules binding XIAP protein – biophysical, small-molecule microarray, fluorescence 635 nm, primary screen (AID 1181).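 Note: score merges 667 nm emission and signal to noise over triplicate slides.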 Particulars: higher = more signal.

The source made the active and inactive calls. Unless noted, the rule behind the calls is not given here.

Sequence of Dihydroorotate dehydrogenase (quinone), mitochondrial (Plasmodium falciparum (isolate 3D7)) (Q08210 whole entry, looked up): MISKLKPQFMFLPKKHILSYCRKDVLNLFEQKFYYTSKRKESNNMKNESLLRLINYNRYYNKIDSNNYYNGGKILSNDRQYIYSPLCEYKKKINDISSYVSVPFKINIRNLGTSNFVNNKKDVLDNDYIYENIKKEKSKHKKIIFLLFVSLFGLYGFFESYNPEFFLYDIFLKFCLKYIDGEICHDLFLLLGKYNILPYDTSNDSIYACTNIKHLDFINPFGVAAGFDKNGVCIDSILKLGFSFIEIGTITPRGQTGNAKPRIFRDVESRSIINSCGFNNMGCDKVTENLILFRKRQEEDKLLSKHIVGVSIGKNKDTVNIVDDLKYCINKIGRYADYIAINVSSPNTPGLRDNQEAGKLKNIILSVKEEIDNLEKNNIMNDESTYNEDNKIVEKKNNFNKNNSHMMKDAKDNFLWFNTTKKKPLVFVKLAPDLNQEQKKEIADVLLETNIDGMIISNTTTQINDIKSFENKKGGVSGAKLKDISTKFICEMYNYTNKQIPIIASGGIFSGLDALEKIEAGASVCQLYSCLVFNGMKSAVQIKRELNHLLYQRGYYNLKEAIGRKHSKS
Sequence of E3 ubiquitin-protein ligase XIAP (Homo sapiens) (P98170 whole entry, looked up): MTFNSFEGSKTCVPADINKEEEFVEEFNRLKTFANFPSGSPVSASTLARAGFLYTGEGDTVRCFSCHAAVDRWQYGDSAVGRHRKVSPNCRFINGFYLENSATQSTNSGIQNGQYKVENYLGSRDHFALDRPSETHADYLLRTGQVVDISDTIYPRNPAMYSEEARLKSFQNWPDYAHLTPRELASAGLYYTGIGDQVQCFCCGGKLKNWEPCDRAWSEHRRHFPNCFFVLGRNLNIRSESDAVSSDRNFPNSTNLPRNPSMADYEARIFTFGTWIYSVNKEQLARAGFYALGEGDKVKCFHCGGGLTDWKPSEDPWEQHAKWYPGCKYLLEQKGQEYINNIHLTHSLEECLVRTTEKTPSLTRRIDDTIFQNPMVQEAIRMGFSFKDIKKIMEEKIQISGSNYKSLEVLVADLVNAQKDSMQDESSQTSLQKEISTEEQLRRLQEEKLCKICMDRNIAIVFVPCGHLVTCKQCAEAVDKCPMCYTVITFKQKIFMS

As for `C=CCOC(=O)[C@@H]1[C@H]2C(=O)O[C@H](c3ccccc3)[C@H](c3ccccc3)N2[C@H](c2ccc(OCCOC(=O)[C@@H]3C[C@@H]4C(=O)N5CCC[C@H]5C(=O)N4[C@@H]3c3ccc(O)cc3)cc2)[C@@]12C(=O)Nc1ccc(I)cc12`, the z-score is 0.339 in test [1]; 0.155 (inactive) in test [2]; -0.446 (inactive) in test [3]; 2.65 (inactive) in test [5]; -0.468 (inactive) in test [6]; 0.65 (inactive) in test [7]. Moreover, the values for the z-score in [8] and in test [9] were 1.72 (inactive) and 1.28, respectively. For the same compound, the composite z-score is -0.326 (inactive) in [4] and -0.059 in test [10].
Turning to `COc1ccc(CCNC(=O)[C@@]2(C)c3ccccc3C(=O)N(Cc3cc(F)cc(C(F)(F)F)c3)[C@H]2c2ccc(CO)cc2)cc1`, the z-score in test [1] is -0.469; in test [2], -0.513 (inactive); in [3] it was 1.02 (inactive); in [5], 0.593 (inactive); in test [6], 1.1 (inactive); in [7] it was 0.568 (inactive). Also, the figures for the z-score in [8] and in test [9] were 0.453 (inactive) and 0.652, respectively. Moreover, the composite z-score in test [4] is 0.917 (inactive); in test [10] it was 0.003.
For `C=CCOC(=O)[C@@H]1[C@H]2C(=O)O[C@H](c3ccccc3)[C@H](c3ccccc3)N2[C@H](c2ccc(OCCOC(=O)[C@@H]3C[C@@H]4C(=O)N[C@@H](CCCC[N+](C)(C)C)C(=O)N4[C@@H]3c3cccc(OCCO)c3)cc2)[C@@]12C(=O)Nc1ccc(I)cc12`, the z-score was 1.34 in [1]; -1.21 (inactive) in test [2]; -0.669 (inactive) in test [3]; 1.18 (inactive) in test [5]; 1.98 (inactive) in test [6]; -0.62 (inactive) in test [7]. Besides, the z-score was -0.659 (inactive) in test [8] and -0.847 in [9]. Besides, the composite z-score is -5.39 (inactive) in test [4] and -0.126 in test [10].
For the compound `C=C(CCCC)C(=O)CC[C@@H](OC(=O)c1cccnc1)c1ccc(CO)o1`, the z-score was 0.154 in test [1]; -0.594 (inactive) in test [2]; -0.16 (inactive) in test [3]; 0.555 (inactive) in test [5]; 0.0671 (inactive) in test [6]; 0.186 (inactive) in test [7]. The z-score was -0.0608 (inactive) in [8] and 0.0739 in test [9]. For the same compound, the composite z-score in test [4] is -1.05 (inactive); in test [10] it was 0.0256.
Regarding `CN(C)C(=O)[C@]1(Cc2ccccc2N=[N+]=[N-])N=C(c2ccc(OCCCO)cc2)O[C@@H]1c1ccccc1`, the z-score in test [1] was 0.0707; in test [2], -1.87 (inactive); in test [3] it was -0.597 (inactive); in test [5] it was -1.49 (inactive); in test [6], 0.504 (inactive); in test [7], 0.651 (inactive). In addition, the z-score in [8] is 1.15 (inactive); in test [9], 0.0542. The composite z-score is 0.209 (inactive) in [4] and -0.141 in [10].
For `C=C/C=C/[C@H]1C(=C)CN([C@@H](Cc2ccccc2)C(=O)OC)[C@@H]1[C@H](O)Cc1ccccc1`, the z-score in [1] was 0.28; in [2], -1.91 (inactive); in [3] it was 0.883 (inactive); in test [5], 0.531 (inactive); in [6], -0.609 (inactive); in test [7] it was 0.701 (inactive). Also, the z-score in test [8] was 0.595 (inactive); in test [9] it was 0.73. Besides, the composite z-score in test [4] was -1.09 (inactive); in [10] it was 0.643.
For `C=C(COC)/C(=C/C[C@@H](OC(C)=O)c1ccc(CO)o1)c1cnc2ccccc2c1`, the z-score in test [1] is -0.956; in test [2], -0.677 (inactive); in test [3], 0.915 (inactive); in [5], 0.579 (inactive); in [6] it was 0.704 (inactive); in test [7], 0.685 (inactive). The z-score was -0.0551 (inactive) in test [8] and 0.47 in test [9]. The composite z-score in test [4] was -8.64 (active); in [10], 0.0225.
`COc1cc2c(cc1OC)CN(C(=O)[C@H]1[C@@H]3C(=O)O[C@@H](c4ccccc4)[C@@H](c4ccccc4)N3[C@@H](c3ccc(O)cc3)[C@]13C(=O)Nc1ccc(C#CCNC(N)=O)cc13)CC2`: the z-score in test [1] is 0.543; in [2], 0.16 (inactive); in test [3], 0.187 (inactive); in [5] it was 0.305 (inactive); in [6] it was 0.0092 (inactive); in test [7] it was 0.537 (inactive). Further, the z-score is 0.0455 (inactive) in [8] and 0.592 in test [9]. The composite z-score is -2.16 (inactive) in test [4] and -0.202 in [10].
Regarding `C=CCOC(=O)[C@@H]1[C@H]2C(=O)O[C@H](c3ccccc3)[C@H](c3ccccc3)N2[C@H](c2ccc(OCCOC(=O)[C@@H]3C[C@@H]4C(=O)N[C@@H](CCCCN(C)C)C(=O)N4[C@@H]3c3ccc(O)cc3)cc2)[C@@]12C(=O)Nc1ccc(I)cc12`, the z-score in test [1] was 0.883; in test [2] it was -0.955 (inactive); in [3], -0.078 (inactive); in test [5], 0.531 (inactive); in test [6], 1.65 (inactive); in test [7] it was -0.821 (inactive). The results for the z-score in [8] and in test [9] were 0.0885 (inactive) and -0.153, respectively. Also, the composite z-score in test [4] is -0.262 (inactive); in test [10], -0.157.
In the case of `CN1C(=O)C2C=CC(C(O)C3=C[C@H]4C[C@@H](C3)C4(C)C)N(Nc3ccccc3)C2C1=O` (stereo not given in full), the z-score was -0.3 in test [1]; 0.0844 (inactive) in test [2]; -0.419 (inactive) in test [3]; 2.14 (inactive) in test [5]; 0.602 (inactive) in test [6]; -0.328 (inactive) in [7]. Further, the z-score in test [8] is -0.369 (inactive); in [9] it was -0.52. In addition, the composite z-score is -0.0435 (inactive) in test [4] and -0.174 in [10].
Turning to `COCCOC(=O)N1C(=O)[C@@]2(c3cc(C#CC4=CCCCC4)ccc31)[C@H](c1ccc(O)cc1)N1[C@H](c3ccccc3)[C@H](c3ccccc3)OC(=O)[C@H]1[C@@H]2C(N)=O`, the z-score was -0.74 in [1]; -0.167 (inactive) in [2]; -1.85 (inactive) in test [3]; 0.318 (inactive) in [5]; 0.654 (inactive) in test [6]; 0.066 (inactive) in test [7]. In addition, the z-score was 0.552 (inactive) in test [8] and -2.95 in test [9]. Further, the results for the composite z-score in test [4] and in [10] were -1.06 (inactive) and 0.0435, respectively.
For the compound `COc1ccc(C(O)C2C=CC3C(=O)NC(=O)C3N2Nc2ccccn2)cc1` (stereo not given), the z-score in [1] is -0.396; in [2] it was 0.0843 (inactive); in test [3], -0.285 (inactive); in [5] it was 0.366 (inactive); in [6], 0.31 (inactive); in test [7] it was -0.276 (inactive). For the same compound, the results for the z-score in test [8] and in test [9] were -0.401 (inactive) and -0.721, respectively. Also, the composite z-score in test [4] is 0.91 (inactive); in test [10] it was -0.893.
